Rows were chosen to be rich in hits. Some 3.5% of all compounds tested hit in one or more screens of this group.
FBW7 act = FBW7 E3 ligase activators, primary screen, biochemical, AlphaScreen, human; AlphaScreen FBW7–phospho-cyclin E peptide binding, activator screen; normalized activity (activation), % at 26.1 µM; 0.13% of 650,000 active; in the data active = normalized activity above about 1.9%;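 note: purified mutant Fbw7 with reduced substrate affinity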
GPR151 activ = activators of human GPR151, primary screen, cell-based, PathHunter beta-arrestin, luminescence; G-protein coupled receptor 151 (Homo sapiens), Q8TDV0; PathHunter beta-arrestin GPR151 cells; activation, % at 11.2 µM; 1% of 650,000 active; in the data active = activation above about 4.9%
TEAD-YAP inh = TEAD-YAP interaction inhibition, primary screen, TEAD-YAP interaction inhibitor project, luminescence, HEK-TIYL cells. TEAD-Gal4/YAP UAS-luciferase luminescence. inhibition, % at 9.12 µM. 1.4% of 640,000 active. AID 1259422, 2018; in the data active = inhibition above about 32%
MITF primary = MITF inhibitors, primary screen, biochemical, AlphaScreen, human; AID 1259374, 2018; inhibition, % at 2.6 µM; 0.91% of 650,000 active; AlphaScreen MITF homodimerization, bead proximity signal; in the data active = inhibition above about 50%
Target sequence (O75030 whole entry, looked up): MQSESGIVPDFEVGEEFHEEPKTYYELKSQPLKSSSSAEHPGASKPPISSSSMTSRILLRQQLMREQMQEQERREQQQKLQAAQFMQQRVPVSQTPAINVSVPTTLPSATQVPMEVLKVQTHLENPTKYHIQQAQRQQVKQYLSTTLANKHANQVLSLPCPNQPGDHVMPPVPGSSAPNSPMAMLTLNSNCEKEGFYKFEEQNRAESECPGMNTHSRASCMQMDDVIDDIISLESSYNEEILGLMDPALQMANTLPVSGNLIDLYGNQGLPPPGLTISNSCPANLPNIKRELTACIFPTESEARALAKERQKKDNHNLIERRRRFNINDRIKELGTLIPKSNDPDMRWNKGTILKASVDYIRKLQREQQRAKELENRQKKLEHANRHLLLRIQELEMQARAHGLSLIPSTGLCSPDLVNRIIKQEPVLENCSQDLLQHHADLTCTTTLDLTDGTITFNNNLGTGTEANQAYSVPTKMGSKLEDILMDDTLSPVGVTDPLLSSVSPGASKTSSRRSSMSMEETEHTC
MITF inh conf = MITF inhibitors, retest of hits, confirmation, biochemical, AlphaScreen, triplicate. shares compounds with MITF primary. AlphaScreen MITF homodimerization, biotin/His-MITF beads. inhibition, % at 2.6 µM. 16% of 4,700 active. AID 1259372, 2018;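 active = inhibition above a cutoff derived from the DMSO control wells, cut at about 28% in these data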;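 note: inhibitors lower the bead chemiluminescence by keeping MITF from dimerizing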
AS interf DR = AlphaScreen optical interference compounds, dose response, counter-screen, biochemical, HTS | AlphaScreen optical interference counterscreen, cell-free | IC50, µM | 6% of 480 active | shares compounds with MITF primary | AID 1259373, 2018; call rule not given here
AS interf ctr = AlphaScreen optical interference compounds, counter-screen for MITF inhibitor project, biochemical, triplicate; shares compounds with MITF primary; LysRS AlphaScreen counterscreen, signal interference; inhibition, % at 2.6 µM; 7.6% of 4,700 active; AID 1259376, 2018;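 active = inhibition above a cutoff derived from the DMSO control wells, cut at about 30% in these data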
Of the large screens only hits and unclear results are named; the others gave an inactive call (follow-up assays come after a bar, where shown); ! = not confirmed by another sample.

O=C(NCC(c1ccsc1)N1CCCCCC1)c1c(F)cccc1F (centres undefined)	MITF primary 84 | MITF inh conf inactive | AS interf ctr inactive
O=C(c1ccccc1)N1CCC(N2CCN(c3ccccc3)CC2)CC1	MITF primary 79.4 | MITF inh conf inactive | AS interf ctr inactive
CCC(=O)c1cc(Cl)ccc1NC(=O)c1ccc(Br)cc1	none
COc1ccc(OC)c(/C=N\NC(=O)CNc2ccccc2C)c1	MITF primary 63.3 | MITF inh conf inactive | AS interf ctr inactive
NCCNC(CC(=O)Nc1cccc(Cl)c1Cl)C(=O)O (centres undefined)	MITF primary 85 | MITF inh conf inactive | AS interf ctr 33
CCCc1nnc(SCC(=O)Nc2cc(C)on2)n1CC	MITF primary 74 | MITF inh conf inactive | AS interf ctr inactive
Cc1ccc(/C=N/NC(=O)CCc2c(C)n[nH]c2C)cc1	TEAD-YAP inh 33
CCOC(=O)CC(=O)CSc1nc2c(cc1C#N)CN(C)CC2	MITF primary 53 | MITF inh conf inactive | AS interf ctr inactive
COC(=O)CNC(=O)c1ccc(OC2CCN(CCc3ccccc3)CC2)cc1	none
Cc1c(CNC(C)c2ccccc2)c(C(=O)O)c(C)n1Cc1ccccc1F (centres undefined)	none
COc1ccc(C(=O)N2CCN(Cc3ccc(OC)c(OC)c3)CC2)cc1	none
O=[N+]([O-])c1cccc(C2SCCN2S(=O)(=O)c2ccc(I)cc2)c1 (centres undefined)	none
CC(Oc1ccc(-c2ccccc2)cc1)C(=O)Nc1ccc(S(N)(=O)=O)cc1 (centres undefined)	none
Cc1cnc(Nc2ccccn2)nc1Nc1ccc(N2CCOCC2)cc1	none
COc1ccc(CN2CCN(C3CC4CCC3C4)CC2)cc1 (centres undefined)	MITF primary 77 | MITF inh conf inactive | AS interf ctr inactive
O=C1CCCN1C(=O)CN1CCOCC1	MITF primary 53 | MITF inh conf inactive | AS interf ctr inactive
O=C(CNC(=O)c1cccs1)OCc1ccc(Oc2ccc([N+](=O)[O-])cc2)cc1	none
Cc1nc2c(C(=O)NCCc3ccccc3)c[nH]n2c(=O)c1Cl	none
CCOc1ccc(N2CC(CNS(=O)(=O)CC)CC2=O)cc1 (centres undefined)	none
COc1ccc(OC)c(NC(=O)Cn2cnc3sc4c(c3c2=O)CCCC4)c1	none
Cc1nc(C)c(C(=O)Nc2ccc(Br)cc2)o1	MITF primary 56 | MITF inh conf inactive | AS interf ctr inactive
CN(C)c1ccc(/C=N/NC(=O)CN(N=Nc2nonc2N)c2nonc2N)cc1	none
Cc1nn2c(nc(N3CCCCCC3)c3ccccc32)c1C=O	MITF primary 62 | MITF inh conf inactive | AS interf ctr inactive
O=C(NCCc1ccc(O)cc1)c1ccnc(Nc2ccncc2)c1	none
CCOC(=O)c1cnc(-n2[nH]c3c(c2=O)CCCC3)[nH]c1=O	MITF primary 88 | MITF inh conf 47 | AS interf ctr 64
COc1cc(NC(=O)c2ccc3nc(-c4ccccc4)sc3c2)cc(OC)c1OC	MITF primary 68 | MITF inh conf inactive | AS interf ctr inactive
CC(C)C[C@H]1C(=O)N2CCN(C(=O)NC3CCCCC3)C[C@@H]2C(=O)N1C	MITF primary 70.2 | MITF inh conf 71.4 | AS interf DR inactive | AS interf ctr inactive
Clc1ccccc1CN1CCN(CC2CC3C=CC2C3)CC1 (centres undefined)	MITF primary 74 | MITF inh conf inactive | AS interf ctr inactive
Cc1ccc2nc(-c3ccc(NC(=O)N4c5ccccc5Sc5ccccc54)cc3)sc2c1	none
CCOC(=O)c1c(NC(=O)CC)sc2c1CC(C)(C)OC2	none
Cc1nc(NCC(C)C)c2c3c(sc2n1)CCCC3	MITF primary 52 | MITF inh conf inactive | AS interf ctr inactive
Cc1ccc(C)n1-c1ccc(C(=O)O)c(C(=O)O)c1	none
Cc1c(C#N)c(O)n(CCCO)c(=O)c1N=Nc1c(C)n(C)n(-c2ccccc2)c1=O	MITF primary 84 | MITF inh conf inactive | AS interf ctr 100
Cc1ccccc1Nc1nc(-c2c(C)nc3sccn23)cs1	none
CCCCN1C(=O)C(=O)N(CC(=O)Nc2ccc(C)c(Cl)c2)C1=O	MITF primary 66.3 | MITF inh conf inactive | AS interf ctr inactive
CCOc1cccc(C2CC(c3ccc(OC)cc3)=NC(c3ccccc3Cl)N2)c1O (centres undefined)	none
Cc1ccc(OCC(=O)Nc2ccccc2C(F)(F)F)cc1C	none
C=CCNCCOCCOc1c(C)cccc1C(C)(C)C	MITF primary 68 | MITF inh conf inactive | AS interf ctr inactive
CC(C)(c1ccccc1)c1ccc(OCCCN2CCNCC2)cc1	MITF primary 58.1 | MITF inh conf inactive | AS interf ctr inactive
COc1cccc(-c2nc(-c3ccccc3)no2)c1	none
CCCOc1ccccc1OCCCCN1CCN(C)CC1	none
CCOC(=O)c1sc(NC(=O)c2nn3c(c2Cl)NC(c2cccs2)CC3C(F)(F)F)c(C(=O)OCC)c1C (centres undefined)	MITF primary 68 | MITF inh conf inactive | AS interf ctr inactive
CN(C)S(=O)(=O)c1ccc(-c2cn3ccccc3n2)cc1	none
Nc1cc(Oc2ccc(O)c(N)c2)ccc1O	MITF primary 111 | MITF inh conf 117 | AS interf ctr 78
CN(C)CCCN(CCCN(C)C)Cc1ccc(F)c(F)c1	MITF primary 56 | MITF inh conf inactive | AS interf ctr inactive
CC(=O)C1=C(O)C(=O)N(CCN2CCNCC2)C1c1ccc(F)cc1 (centres undefined)	MITF primary 101 | MITF inh conf inactive | AS interf ctr inactive
O=C(O)CCC(=O)Nc1ccc(-c2nc3cc4ccccc4cc3[nH]2)cc1	none
Cc1ccc(CN2CCN(c3ccc([N+](=O)[O-])cc3)CC2)s1	MITF primary 70.3 | MITF inh conf inactive | AS interf ctr inactive
N#CC1=C(N)Oc2ccc3ccc(O)cc3c2C1c1cccnc1 (centres undefined)	none
C=CCc1cc(Cl)ccc1OCCCN1CCN(C)CC1	MITF primary 79 | MITF inh conf inactive | AS interf ctr inactive
COc1ccc(CNCc2ccccc2Cl)cc1OC	none
Nc1cc(=O)[nH]c2nnc(SCC(=O)Nc3nccs3)n12	none
COc1ccc(OC)c(CN2CCN(CCCc3ccccc3)CC2)c1	MITF primary 65.7 | MITF inh conf inactive | AS interf ctr inactive
CC1Cc2ccccc2N1S(=O)(=O)c1ccc2c(c1)CCN2C(=O)C1CCC1 (centres undefined)	none
